Source: PubChem BioAssay
Active and inactive are the calls of the source.

How the values were obtained:
[1] = target: Albumin (Bos taurus) (UniProt P02769); assay: bovine serum albumin binders on microarray, profiling panel, artefact control for SMM control protein annotation, biochemical, small-molecule microarray, Alexa647 label, 635/667 nm fluorescence (AID 1118); settings: BSA-A647 binding, fluorescence 635 nm, higher = more signal;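 further: score merges 667 nm emission intensity and signal-to-noise per printed compound spot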
[2] = small-molecule microarray binders of probe aXIP, primary screen, biochemical, NeuroSMM set, 635/667 nm fluorescence (AID 1119); settings: higher = more signal, called active from +8 up or from −8 down;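 further: probe is the protein aXip251-270 applied at 1 µg/mL to compound-printed slides; binding of probe to printed compounds measured as 667 nm fluorescence plus signal to noise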
[3] = small-molecule binders of probe aNOTCH3, primary screen, biochemical, small-molecule microarray, 635/667 nm fluorescence (AID 1120); settings: higher = more signal;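 further: probe is a biotin-tagged antibody raised against NOTCH3 rather than NOTCH3 protein; score merges spot fluorescence near 667 nm with spot signal to noise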
[4] = small-molecule binders of probe aNOTCH2, primary screen, biochemical, small-molecule microarray, 635/667 nm fluorescence (AID 1121); settings: higher = more signal;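 further: score merges feature fluorescence read at 667 nm with its signal to noise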
[5] = target: Carbonic anhydrase 2 (Homo sapiens) (UniProt P00918); assay: CAII small-molecule binders, profiling panel, biochemical, small-molecule microarray, Alexa647-labelled CAII (AID 1122); settings: CAII-A647 binding fluorescence, higher = more signal
[6] = COS7 lysate on small-molecule microarray, probe aHis, 635 nm (AID 1123); settings: COS7 cell lysate, fluorescence, higher = more signal;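 further: z-score combines 667nm fluorescence intensity with signal-to-noise per printed compound spot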
[7] = compound binding in COS7 lysate, probe aLAP1, primary screen, cell lysate, small-molecule microarray (AID 1124); settings: probe aLAP1, fluorescence, higher = more signal;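 further: lysate comes from COS7 cells expressing LAP1 and is applied at 0.3 µg/mL; score merges spot fluorescence near 667 nm with signal-to-noise over triplicate slides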
[8] = test system: Sam68 (KHDRBS1); assay: Sam68 small-molecule binders, primary screen, biochemical, small-molecule microarray, 635 nm fluorescence (AID 1125); settings: small-molecule microarray binding, higher = more signal;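 further: score merges 667 nm channel intensity with signal to noise over triplicate slides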
[9] = test system: Chordin-like protein 2 (CHRDL2); assay: CHRDL2 small-molecule binders, primary screen, biochemical, small-molecule microarray, 635 nm fluorescence (AID 1126); settings: small-molecule microarray binding, fluorescence 635 nm; higher = more signal;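 further: printed compound slides probed with Chrdl2 protein at 4 µg/mL for 1 h at 4 C; score merges 667 nm emission intensity with signal to noise over three replicate slides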
[10] = target: Concanavalin-A (Canavalia ensiformis) (UniProt P02866); assay: ConA small-molecule binders, primary screen, artefact control for SMM control protein annotation, biochemical, small-molecule microarray, Alexa647 label, 635 nm (AID 1127); settings: ConA-A647 binding fluorescence, higher = more signal;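 further: z combines 667 nm emission intensity with signal-to-noise across three replicate slides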
[11] = anti-His antibody binders, primary screen, artefact control for SMM control protein annotation, biochemical, small-molecule microarray, 635 nm fluorescence (AID 1128); settings: anti-His Alexa647 antibody binding, higher = more signal;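 further: score merges feature fluorescence with signal-to-noise for each printed compound spot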
[12] = test system: Human papillomavirus type 1a E7 protein (residues 1-88); assay: HPV1a E7 small-molecule binders, primary screen, biochemical, small-molecule microarray, residues 1-88, 635 nm (AID 1129); settings: small-molecule microarray binding, fluorescence 635 nm; higher = more signal
[13] = target: Focal adhesion kinase 1 (Homo sapiens) (UniProt Q05397); assay: small-molecule microarray binders of FAK, primary screen, biochemical, 635/667 nm fluorescence, BSA, DTT (AID 1130); settings: PTK2 binding, 635 nm fluorescence, higher = more signal;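 further: composite of spot emission at 667 nm and signal to noise over triplicate slides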
[14] = test system: Fibrinogen (Alexa647-labelled); assay: fibrinogen binders on compound microarrays, profiling panel, artefact control for SMM control-protein annotation, biochemical, small-molecule microarray, 635/667 nm fluorescence (AID 1131); settings: fibrinogen-A647 binding fluorescence, higher = more signal;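 further: z-score merges 667 nm fluorescence with per-spot signal-to-noise over triplicate slides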
[15] = target: Follistatin (Homo sapiens) (UniProt P19883); assay: follistatin binders on small-molecule microarrays, primary screen, biochemical, small-molecule microarray, 635/667 nm fluorescence (AID 1132); settings: FST binding, 635 nm fluorescence, higher = more signal
[16] = target: Fibroblast growth factor 2 (Homo sapiens) (UniProt P09038); assay: FGF2 binders on small-molecule microarrays, primary screen, biochemical, small-molecule microarray, 635/667 nm fluorescence (AID 1133); settings: small-molecule microarray binding, FGF2, fluorescence 635/667; higher = more signal
[17] = mitochondrial membrane potential change in A549 cells, profiling panel, cell-based, JC-1 fluorescence, basal, 24 h, 100 nL (AID 1138); settings: higher = more signal;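 further: A549 lung adenocarcinoma cells under basal conditions with no added stimulus; test concentration not given here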
[18] = test system: Lefty1; assay: Lefty1 binders on small-molecule microarrays, primary screen, biochemical, small-molecule microarray, 635/667 nm fluorescence (AID 1139); settings: small-molecule microarray binding, fluorescence 635/667; higher = more signal
[19] = test system: wheat germ agglutinin (Triticum aestivum), Alexa647-labelled; assay: wheat germ agglutinin binders on compound microarrays, profiling panel, artefact control for SMM control-protein annotation, biochemical, small-molecule microarray, 635/667 nm fluorescence (AID 1140); settings: WGA-A647 binding, 635 nm fluorescence, higher = more signal;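 further: score merges 667 nm feature emission with signal to noise over triplicate slides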
[20] = target: Luciferin 4-monooxygenase (Photinus pyralis) (UniProt P08659); assay: firefly luciferase enzyme inhibitors, primary screen, biochemical, luminescence, purified enzyme, 2006 set (AID 1141); settings: SteadyGlo luminescence, 30 min, higher = more signal, called active from +8 up or from −8 down;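 further: cell-free assay with purified firefly luciferase at 100 ng per well in PBS; test concentration not given here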
Luciferin 4-monooxygenase (Photinus pyralis), sequence (P08659 whole entry, looked up): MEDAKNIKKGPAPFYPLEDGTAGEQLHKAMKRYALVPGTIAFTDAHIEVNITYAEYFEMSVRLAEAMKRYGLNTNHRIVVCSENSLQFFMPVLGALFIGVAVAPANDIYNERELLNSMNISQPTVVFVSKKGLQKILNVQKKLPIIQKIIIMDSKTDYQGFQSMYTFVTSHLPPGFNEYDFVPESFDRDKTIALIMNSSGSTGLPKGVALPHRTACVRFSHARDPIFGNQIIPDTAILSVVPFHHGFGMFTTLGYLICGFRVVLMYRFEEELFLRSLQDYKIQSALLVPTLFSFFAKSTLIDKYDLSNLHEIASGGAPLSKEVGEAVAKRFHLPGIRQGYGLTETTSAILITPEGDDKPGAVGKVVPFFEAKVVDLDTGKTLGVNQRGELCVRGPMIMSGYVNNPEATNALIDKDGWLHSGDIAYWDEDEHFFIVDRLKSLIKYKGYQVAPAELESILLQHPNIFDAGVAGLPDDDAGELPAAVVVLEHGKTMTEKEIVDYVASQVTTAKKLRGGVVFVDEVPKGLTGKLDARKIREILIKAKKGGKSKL

Fibroblast growth factor 2 (Homo sapiens), sequence (P09038 whole entry, looked up): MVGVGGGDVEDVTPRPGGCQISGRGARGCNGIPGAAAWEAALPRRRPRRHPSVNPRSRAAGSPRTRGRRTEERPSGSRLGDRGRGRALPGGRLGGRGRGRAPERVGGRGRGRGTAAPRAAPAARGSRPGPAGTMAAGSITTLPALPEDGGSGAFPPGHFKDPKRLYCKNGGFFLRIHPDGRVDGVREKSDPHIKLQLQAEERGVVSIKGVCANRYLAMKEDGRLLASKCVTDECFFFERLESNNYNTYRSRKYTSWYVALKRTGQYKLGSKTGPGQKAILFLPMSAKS
Concanavalin-A (Canavalia ensiformis), sequence (P02866 whole entry, looked up): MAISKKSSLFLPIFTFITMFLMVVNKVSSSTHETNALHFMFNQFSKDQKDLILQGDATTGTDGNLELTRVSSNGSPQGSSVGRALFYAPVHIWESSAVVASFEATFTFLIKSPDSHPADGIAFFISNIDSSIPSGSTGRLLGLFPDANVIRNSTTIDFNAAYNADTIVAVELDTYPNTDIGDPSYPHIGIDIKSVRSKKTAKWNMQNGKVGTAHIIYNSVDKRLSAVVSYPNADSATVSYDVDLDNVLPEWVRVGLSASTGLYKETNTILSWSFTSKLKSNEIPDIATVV
Focal adhesion kinase 1 (Homo sapiens), sequence (Q05397 whole entry, looked up): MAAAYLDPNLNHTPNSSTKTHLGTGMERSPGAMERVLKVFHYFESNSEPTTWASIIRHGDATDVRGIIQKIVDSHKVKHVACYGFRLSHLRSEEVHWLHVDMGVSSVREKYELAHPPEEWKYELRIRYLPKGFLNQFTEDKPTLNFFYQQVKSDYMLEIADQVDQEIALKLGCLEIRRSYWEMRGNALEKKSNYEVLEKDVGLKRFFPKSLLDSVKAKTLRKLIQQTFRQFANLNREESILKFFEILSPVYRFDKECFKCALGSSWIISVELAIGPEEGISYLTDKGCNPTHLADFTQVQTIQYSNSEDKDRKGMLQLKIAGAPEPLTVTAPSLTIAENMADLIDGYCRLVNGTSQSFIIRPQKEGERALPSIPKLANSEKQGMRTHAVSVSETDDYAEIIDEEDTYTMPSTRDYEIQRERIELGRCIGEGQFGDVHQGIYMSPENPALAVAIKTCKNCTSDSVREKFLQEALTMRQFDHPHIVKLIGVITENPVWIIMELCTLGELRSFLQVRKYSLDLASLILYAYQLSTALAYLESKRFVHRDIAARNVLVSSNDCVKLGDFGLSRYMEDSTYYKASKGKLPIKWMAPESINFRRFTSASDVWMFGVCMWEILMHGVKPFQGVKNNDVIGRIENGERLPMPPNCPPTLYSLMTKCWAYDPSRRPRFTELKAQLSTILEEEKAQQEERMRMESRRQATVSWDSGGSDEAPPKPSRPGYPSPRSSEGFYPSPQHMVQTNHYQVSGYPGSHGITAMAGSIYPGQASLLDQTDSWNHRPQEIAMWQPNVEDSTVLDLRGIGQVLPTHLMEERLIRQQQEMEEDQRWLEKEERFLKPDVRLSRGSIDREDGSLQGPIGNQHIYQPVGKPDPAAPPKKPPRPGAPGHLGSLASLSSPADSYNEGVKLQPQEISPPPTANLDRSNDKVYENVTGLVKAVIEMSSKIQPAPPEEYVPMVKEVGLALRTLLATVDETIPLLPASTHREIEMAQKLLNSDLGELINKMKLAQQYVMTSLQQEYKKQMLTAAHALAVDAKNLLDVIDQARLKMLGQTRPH
Albumin (Bos taurus), sequence (P02769 whole entry, looked up): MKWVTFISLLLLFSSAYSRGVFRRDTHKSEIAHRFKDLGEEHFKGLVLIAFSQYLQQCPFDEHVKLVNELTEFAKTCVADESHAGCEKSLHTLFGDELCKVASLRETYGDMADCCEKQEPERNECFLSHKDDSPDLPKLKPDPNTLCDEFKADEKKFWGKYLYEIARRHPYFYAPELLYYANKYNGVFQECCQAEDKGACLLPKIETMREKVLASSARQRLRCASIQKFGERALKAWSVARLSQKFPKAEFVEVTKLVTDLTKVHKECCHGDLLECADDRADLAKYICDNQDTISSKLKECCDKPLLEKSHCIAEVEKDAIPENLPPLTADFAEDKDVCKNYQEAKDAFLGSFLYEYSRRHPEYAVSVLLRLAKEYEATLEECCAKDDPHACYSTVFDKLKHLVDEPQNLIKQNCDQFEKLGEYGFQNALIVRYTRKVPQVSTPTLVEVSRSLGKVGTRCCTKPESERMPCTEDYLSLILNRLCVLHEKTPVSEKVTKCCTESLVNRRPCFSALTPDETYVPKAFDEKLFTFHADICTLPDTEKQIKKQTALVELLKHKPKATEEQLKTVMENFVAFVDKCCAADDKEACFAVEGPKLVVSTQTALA
Follistatin (Homo sapiens), sequence (P19883 whole entry, looked up): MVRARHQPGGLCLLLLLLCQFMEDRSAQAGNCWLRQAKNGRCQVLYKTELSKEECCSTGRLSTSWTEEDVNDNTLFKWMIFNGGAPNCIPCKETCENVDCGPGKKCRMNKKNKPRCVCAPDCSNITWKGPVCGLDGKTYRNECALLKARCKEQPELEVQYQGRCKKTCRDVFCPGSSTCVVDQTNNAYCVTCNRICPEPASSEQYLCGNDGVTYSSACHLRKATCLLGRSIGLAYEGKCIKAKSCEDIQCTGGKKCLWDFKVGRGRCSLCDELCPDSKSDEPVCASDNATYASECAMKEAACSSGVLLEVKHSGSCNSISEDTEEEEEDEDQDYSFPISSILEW

SMILES | composite z-score [1] | composite Z-score [2] | composite z-score [3] | composite z-score [4] | composite z-score [5] | composite z-score [6] | composite z-score [7] | composite z-score [8] | composite z-score [9] | composite z-score [10] | composite z-score [11] | composite z-score [12] | composite z-score [13] | composite z-score [14] | composite z-score [15] | composite z-score [16] | z-score [17] | composite z-score [18] | composite z-score [19] | z-score [20]
COC(=O)C(CC#Cc1ccc2c(c1)[C@]1(C(=O)N2)[C@H](c2ccc(O)cc2)N2[C@H](c3ccccc3)[C@H](c3ccccc3)OC(=O)[C@H]2[C@@H]1C(=O)NC[C@H](O)c1ccccc1)C(=O)OC | 0.0841 | 0.564 (inactive) | 0.0948 | -0.0956 | 0.553 | 1.22 | 1.2 | 1.24 | 0.294 | 0.517 | 0.509 | 0.779 | 0.408 | 0.733 | 1.21 | 0.551 | -0.97 | 0.685 | 0.9 | 0.314 (inactive)
COCCOC(=O)N1C(=O)[C@@]2(c3cc(C#CC4(O)CCCCCC4)ccc31)[C@H](C(=O)Nc1nc3ccccc3s1)[C@H]1C(=O)O[C@H](c3ccccc3)[C@H](c3ccccc3)N1[C@@H]2c1ccc(O)cc1 | 0.25 | 0.56 (inactive) | 0.188 | -0.088 | 0.303 | 1.59 | 0.713 | 1.3 | 0.626 | 1.18 | 1.89 | 1.24 | 0.783 | 0.942 | 1.28 | 1.06 | -1.14 | 1.15 | 0.275 | -0.557 (inactive)
CCOC(=O)C[C@H]1[C@H](OC(=O)c2cc3ccccc3oc2=O)[C@@H](NC(=O)CC(C)C)c2cc(OCCCO)ccc2N1C(=O)c1ccc2ccccc2n1 | 0.42 | -0.077 (inactive) | 0.191 | -0.237 | 0.43 | 1.04 | 0.102 | 1.26 | 0.324 | 0.625 | 0.672 | 0.686 | 0.223 | 0.807 | 1.03 | 1.51 | -0.551 | 0.903 | 0.0235 | 0.425 (inactive)
CCC1=C2CN(Cc3ccccc3)[C@@H](C(=O)Cc3ccccc3)C2C=CCC1 (stereo not given in full) | 0.912 | -0.496 (inactive) | 0.0293 | -0.149 | 0.679 | 1.58 | -0.186 | 0.169 | -0.263 | 0.351 | 0.797 | -0.0353 | -0.383 | 0.666 | 0.578 | 0.0052 | -1.22 | 0.352 | 0.557 | 0.313 (inactive)
N[C@@H](Cc1ccccc1)C(=O)NCc1cn(Cc2ccccc2)nn1 | -0.337 | 0.961 (inactive) | -0.0656 | -0.101 | 0.431 | -0.276 | -0.0884 | -0.341 | 0.849 | -0.0527 | 0.615 | -0.096 | -0.519 | 0.395 | 1.15 | 0.416 | 0.154 | 0.2 | 0.309 | -0.352 (inactive)
COCCOC(=O)N1C(=O)[C@@]2(c3cc(C#CC4=CCCCC4)ccc31)[C@H](c1ccccc1OCCO)N1[C@H](c3ccccc3)[C@H](c3ccccc3)OC(=O)[C@H]1[C@@H]2C(=O)NC[C@H](O)c1ccccc1 | -0.185 | 0.511 (inactive) | 0.463 | -0.118 | 0.409 | 1.53 | 0.661 | 1.3 | 0.715 | 1.14 | 0.705 | 1.14 | 0.303 | 0.882 | 1.36 | 1.52 | -0.701 | 1.46 | 0.658 | -1.04 (inactive)
COC(=O)C1=CC(CCCO)=CC(c2cccs2)N(Cc2cccc(OC(F)(F)F)c2)C=C1C(=O)OC (stereo not given) | 0.935 | 0.387 (inactive) | 0.208 | 0.224 | 0.834 | 1.93 | 0.718 | 1.3 | -0.413 | 1.13 | 1.51 | 1.23 | 2.18 | 0.972 | 1.23 | -0.141 | 1.87 | 0.233 | 1.13 | -1.41 (inactive)
O=C1CS(=O)(=O)C(c2cccc([N+](=O)[O-])c2)N1c1ccccc1 (stereo not given) | 0.501 | 1.11 (inactive) | 0.482 | 0.48 | 0.787 | 0.904 | 0.85 | 0.329 | 0.527 | 0.353 | 1.67 | 1.16 | 0.596 | 0.522 | 0.469 | 0.698 | 1.53 | -0.269 | 0.909 | -1.61 (inactive)
CCOC(=O)C1=C[C@@H](C(C)C)N(S(=O)(=O)c2ccc(C)cc2)[C@H]1c1ccc(C(F)(F)F)cc1 | 0.665 | 0.559 (inactive) | 0.256 | -0.0438 | 0.173 | 2.52 | 0.327 | 1.31 | 0.106 | 1.05 | 0.922 | 1.22 | 0.224 | 0.975 | 0.929 | 0.604 | 2.67 | 0.895 | 0.909 | 0.612 (inactive)
C=CCN1Cc2ccccc2[C@@H]2OC(c3ccc(OCCCO)cc3)=N[C@]2(CC=C)C1=O | -0.187 | 1.79 (inactive) | 0.43 | 0.147 | 0.544 | 3.16 | 0.585 | 1.22 | 1.44 | 1.1 | 2.25 | 1.15 | 0.68 | 0.542 | 1.49 | 1.57 | 2.5 | 1.2 | 0.667 | -1.91 (inactive)
COCC(=C=CC[C@H](O)c1ccc(OCCO)cc1)CCO | -0.173 | -0.321 (inactive) | -0.0298 | 0.0312 | 0.736 | 0.368 | 0.342 | 0.763 | 0.262 | -0.155 | 0.434 | 0.633 | -0.225 | -0.142 | 1.41 | 1.06 | 0.63 | 1.56 | -0.335 | -1.36 (inactive)
C=CCNC(=O)[C@@H]1[C@H]2C(=O)O[C@H](c3ccccc3)[C@H](c3ccccc3)N2[C@H](c2ccccc2OCCO)[C@@]12C(=O)Nc1ccc(C#CCCO)cc12 | -0.162 | -0.433 (inactive) | -0.0302 | -0.147 | 0.675 | 0.71 | 0.452 | 0.826 | 1.13 | 1.15 | 0.169 | 0.723 | 0.415 | 0.862 | 1.43 | 1.62 | 0.861 | 1.32 | 0.5 | 0.467 (inactive)
COc1cc(C(O)C2C=CC3C(=O)N(C)C(=O)C3N2Nc2ccccc2)cc(OC)c1OC (stereo not given) | 0.785 | -0.014 (inactive) | 0.962 | 0.106 | 0.818 | 3.2 | 0.708 | 1.11 | -0.0836 | 1.01 | 2.78 | 1.23 | 1.05 | 1 | 0.568 | -0.397 | 0.29 | -0.714 | 1.14 | -1.36 (inactive)
